Laboratory results reported in PubChem BioAssay (NCI).
Compounds without any hit were thinned out: in the full panel of roughly 79,000, 15% have a hit. Calls of active or inactive are those of the source. No stated cut-off is given here; in the data, active means growth inhibition above about 70%; inactive means the rest.

Experiment: NCI Yeast Anticancer Drug Screen. Data for the rad18 strain (AID 177)
Details: S. cerevisiae rad18 mutant growth inhibition, active compounds read high
Description: Growth inhibition of yeast strains with defined genetic alterations is measured as a screen for potential anti-cancer activity. Selected strains with alterations in DNA damage repair or cell cycle control were exposed to compounds and growth inhibition was measured relative to vehicle treated controls. The strain used in this assay is rad18

Measured: growth inhibition

CC1CC(C)(C)CC(OCCN2CCCCC2)(c2ccccc2)C1 (stereo not given)
active: at 100.0 µM 91%
inactive: at 1.2 µM -3% | at 3.7 µM 11% | at 11.0 µM 30% | at 33.0 µM 55%

Cc1cccc(/C=N/NC(=S)N2CCCC2)n1
inactive: at 1.2 µM -17% | at 3.7 µM -14% | at 11.0 µM 12%
active: at 33.0 µM 95% | at 100.0 µM 96%

COc1ccc2[nH]cc([C@@H]3C4CCC(C4)[C@H]3NCc3cccc(CN[C@H]4C5CCC(C5)[C@@H]4c4c[nH]c5ccc(OC)cc45)c3)c2c1
inactive: at 1.2 µM -19% | at 3.7 µM -10% | at 11.0 µM -31% | at 33.0 µM 58%
active: at 100.0 µM 98%

O=c1nc2n(Cc3ccccc3)c3ccccc3nc-2c(=O)[nH]1
inactive: at 1.2 µM 0% | at 3.7 µM 1% | at 11.0 µM 4% | at 33.0 µM 9% | at 100.0 µM 9%

COc1cc(C2c3cc4c(cc3OC(OC(C)=O)C2C)OCO4)cc(OC)c1OC (stereo not given)
active: at 100.0 µM 85%
inactive: at 1.2 µM -3% | at 3.7 µM -4% | at 11.0 µM 1% | at 33.0 µM 5%

CC1=NOC(=O)/C1=C/c1ccc2c(c1)OCO2
inactive: at 1.2 µM 2% | at 3.7 µM -12% | at 11.0 µM 10% | at 33.0 µM 36% | at 100.0 µM 61%

NC(=O)c1c([N+](=O)[O-])cc(C(F)(F)F)cc1[N+](=O)[O-]
inactive: at 1.2 µM 0% | at 3.7 µM 2% | at 11.0 µM 4% | at 33.0 µM 6% | at 100.0 µM 16%

O=C(CC(C(=O)O)N1CCOCC1)c1ccccc1 (stereo not given)
inactive: at 1.2 µM -1% | at 3.7 µM 5% | at 11.0 µM 28%
active: at 33.0 µM 80% | at 100.0 µM 91%
